Molecules are shown by their SMILES.

The assay deals with Glucose transporter (Leishmania mexicana) (UniProt O61059). The assay is described as follows: ST_JUDE_LEISH: Cytotoxicity at 2uM final concentration against transgenic Leishmania Mexicana promastigotes LmGT2 that are glucose transport deficient and complemented with the L. Mexicana glucose transporter 2. Activity is measured by DNA content using SYBR green in vitro. It is filed as functional.
`CC1CCC(NC(=O)c2nn(-c3ccc(Cl)cc3)c(=O)c3ccccc23)CC1` (stereo not given): the inhibition is -0.26%.
In the case of `Cc1noc(C)c1-c1ccc2c(Nc3ccccc3C(C)(C)C)c(C(=O)NCc3ccccc3)cnc2c1` it was 3.62%.
In the case of `COc1ccc2ccccc2c1CON1C(=N)N=C(N)NC1(C)C` it was 1.5%; in that of `CC[C@H](C)CNC(=O)c1cncc(-c2ccc(CNCCOc3ccccc3)cc2)c1`, 1.09%; in that of `Cn1cncc1C(=O)Nc1cccc(-c2cccc(-c3nc4cc(F)ccc4[nH]3)c2)c1`, 1.75%.
In the case of `CC(C)c1ccc(NC(=O)c2ccc(NCCCN(C)Cc3ccccc3)c([N+](=O)[O-])c2)cc1` it was -0.53%; in that of `COc1ccc(-n2nc(C(=O)NCCC3=CCCCC3)c3ccccc3c2=O)cc1`, -0.39%; in that of `CCCCC(=O)N(CCOC)Cc1ccc(-c2ccc(CNCCC)cn2)cc1`, 5.46%.
On to `COc1ccccc1CCNc1nc(C)cc(N[C@@H](CC(C)C)C(=O)Nc2ccccc2)n1`, for which the inhibition is -0.58%.
In the case of `O=C(/C=C/c1ccc(Cl)c(Cl)c1)NCCCCCN1CCCN(C(=O)Nc2ccc([N+](=O)[O-])cc2)CC1` it was 4.07%; in that of `CC(=O)c1sc(Cc2nc3ccccc3s2)nc1C`, -1.55%.
In the case of `Cc1cc(Nc2c(C(N)=O)cnc3cc(-c4ccoc4)ccc23)ccc1N1CCN(C)CC1`, the inhibition is -0.69%.
In the case of `O=C(/C=C/c1ccc(Cl)c(Cl)c1)NCCCN1CCC(c2c[nH]c3ccccc23)CC1` it was 6.57%; in that of `CC(CN(C)C)C(=O)Nc1cccc(-c2ccc(-c3nc4ccccc4[nH]3)cc2)c1` (stereo not given), 7.36%.
With `Cc1nc(-c2ccccc2)nc(N2CCN(C(=O)c3ccco3)CC2)c1Cc1ccccc1F`, the inhibition came out at 7.76%.
Consider `CC(CN(C)C)C(=O)Nc1ccc(-c2ccc(-c3nc4cc(F)ccc4[nH]3)cc2)cc1` (stereo not given), for which the inhibition stood at 2.85%.
Take `Cc1c(CNCCCNc2cc(=O)c3ccccc3[nH]2)sc(/C=N/O)c1Br`: the inhibition came to 5.31%.
In the case of `Nc1c(Cl)cc(C(O)CNCCCCCOCCc2ccc3occc3c2)cc1Cl` (stereo not given) it was 1.96%.
In the case of `CCN1CCc2nc3ccccc3c(C(=O)Nc3ccc(C#N)cc3)c2C1` it was -1.04%; in that of `Cc1cnc(C(=O)Nc2cccc(-c3ccc(-c4nc5cc(C(F)(F)F)ccc5[nH]4)s3)c2)cn1`, 6.71%; in that of `C[C@H](Cc1ccc(Oc2ccc(C[C@@H](C)NC[C@H](O)c3cccc(Cl)c3)cc2)cc1)NC[C@H](O)c1cccc(Cl)c1`, 102%.
In the case of `O=C(/C=C/c1ccc(Cl)c(Cl)c1)NCCCCCN1CCC(C(=O)Nc2ccc(F)c(Cl)c2)CC1` it was 1.53%.
`C[C@H](NC(=O)c1c(CN2CCC(N3CCCCC3=O)CC2)c(-c2cccs2)nc2ccccc12)C1CCCCC1`: the inhibition was 0.41%.
In the case of `CCCCN(CCCC)CCCCNc1c2ccc(Cl)cc2nc2ccc(OC)cc12` it was 13.3%; in that of `NCC1CCCN1Cc1ccc(-c2cccc(-c3nc4cc(C(F)(F)F)ccc4[nH]3)c2)cc1` (stereo not given), 3.17%; in that of `COc1cc2nc(NC3CCN(Cc4ccccc4)CC3)nc(N)c2cc1OC`, 13%.
In the case of `COc1cccc2cc(C(=O)N[C@@H](CC(C)C)C(=O)N[C@H](/C=N/NC(=O)OC(C)(C)C)CC(=O)OC(C)(C)C)oc12` it was 3.63%; in that of `Fc1cc(CN2CCCC2)ccc1OCCCN1CCN(c2cccc(Cl)c2Cl)CC1`, 4.5%; in that of `COc1ccc(NC(=O)c2ccc(C=Cc3ccc(C(F)(F)F)cc3)cc2)cc1N1CCN(C)CC1`, -0.41%.
With `CCOc1cc(C(=O)Nc2ccc(-c3nc4ccccc4[nH]3)cc2)cc(OCC)c1OCC`, the inhibition was determined as 2.55%.
In the case of `CN(C)c1ccc(NC2=NC(N)=NC(C)(C)N2)cc1` it was 0.7%; in that of `CCNc1cc(C(=O)NC(Cc2ccccc2)C(O)CNC(C)(C)CCCC(C)C)c(F)c(N2CCCS2(=O)=O)c1` (stereo not given), 1.59%; in that of `FC(F)(F)c1cc(Nc2ccc(Oc3ccccc3)cc2)c2cc(-c3ccncc3)ccc2n1`, -0.05%.
In the case of `O=C1CC(C(=O)Nc2cccc(-c3cccc(-c4nc5ccccc5[nH]4)c3)c2)c2ccccc2N1` (stereo not given) it was 0.51%.
In the case of `Clc1ccc(OCc2ccccc2)c(-c2nc(-c3nc4ccc(Cl)cc4[nH]3)cs2)c1`, the inhibition came to 3.09%.
Take `CCn1c(-c2nonc2N)nc2c(-c3cccc(NC(=O)Nc4cccc(Cl)c4)c3)ncc(OCCCN)c21`: the inhibition amounted to 2.75%.
As to `O=C(Nc1cccc(-c2ccc(-c3nc4cc(C(F)(F)F)ccc4[nH]3)cc2)c1)Nc1ccc(F)c(F)c1F`, the inhibition was found to be 0.37%.
In the case of `CCn1c(C)cc(C=C2SC(=Nc3ccccc3)NC2=O)c1C` it was 2.93%; in that of `Cc1ccc(Nc2nc(N)c3ccccc3n2)cc1`, 4.74%.
Take `CC(C)CNCc1cccc(-c2cccc(CN(CCCN3CCN(C)CC3)C(=O)Nc3ccccc3)c2)c1`: the inhibition was 0.33%.

(Values after ChEMBL document CHEMBL3433997, “St. Jude Leishmania screening dataset” (2016).)
